Publication PMC7862700, “An all-to-all approach to the identification of sequence-specific readers for epigenetic DNA modifications on cytosine”

Tests used:
Assay in all cases: DAPPL (digital affinity profiling via proximity ligation, sequencing); 10 mM Tris-HCl pH 7.5, 50 mM NaCl, 1 mM DTT, 4% glycerol, room temperature, 30 min; GST-TFs on glutathione beads, 16-mer random dsDNA library, 0.1% formaldehyde crosslink after washing; high values mean tight binding
FLI1 = biological target: T1, FLI1 (Homo sapiens, UniProt Q01543 1-452); conditions: protein: recombinant; tags: N-terminal GST; dsDNA, one strand shown
T1 sequence: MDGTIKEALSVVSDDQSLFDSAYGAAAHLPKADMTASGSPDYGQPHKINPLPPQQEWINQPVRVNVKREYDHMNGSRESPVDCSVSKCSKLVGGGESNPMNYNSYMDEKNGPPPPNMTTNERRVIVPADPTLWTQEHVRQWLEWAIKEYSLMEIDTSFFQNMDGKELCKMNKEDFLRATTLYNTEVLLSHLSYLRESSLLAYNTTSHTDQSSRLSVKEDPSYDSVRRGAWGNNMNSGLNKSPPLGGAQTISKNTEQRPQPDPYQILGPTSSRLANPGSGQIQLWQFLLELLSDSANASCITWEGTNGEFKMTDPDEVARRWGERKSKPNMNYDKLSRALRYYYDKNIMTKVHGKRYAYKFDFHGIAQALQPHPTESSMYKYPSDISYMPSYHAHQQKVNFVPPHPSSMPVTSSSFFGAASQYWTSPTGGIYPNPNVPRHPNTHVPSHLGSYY
In short: (§1)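 A tag-only sample was pooled with DNA-barcoded human transcription factors that had been expressed in yeast as GST fusions and captured on glutathione beads. The pools were incubated for 30 min at room temperature with 200 nmole of a random double-stranded 16-mer DNA library in Tris/NaCl/DTT/glycerol buffer, then washed, crosslinked with 0.1% formaldehyde, proximity-ligated (BsaI/T4 ligase, 1 h, 37 °C), PCR-amplified and sequenced on an Illumina NextSeq500. Binding signal is each hexamer's read frequency for a factor divided by its frequency for the tag-only sample.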

ELK1 = biological target: T2, ELK1 (Homo sapiens, UniProt P19419 1-428); conditions: protein: recombinant; tags: N-terminal GST; dsDNA, one strand shown
T2 sequence: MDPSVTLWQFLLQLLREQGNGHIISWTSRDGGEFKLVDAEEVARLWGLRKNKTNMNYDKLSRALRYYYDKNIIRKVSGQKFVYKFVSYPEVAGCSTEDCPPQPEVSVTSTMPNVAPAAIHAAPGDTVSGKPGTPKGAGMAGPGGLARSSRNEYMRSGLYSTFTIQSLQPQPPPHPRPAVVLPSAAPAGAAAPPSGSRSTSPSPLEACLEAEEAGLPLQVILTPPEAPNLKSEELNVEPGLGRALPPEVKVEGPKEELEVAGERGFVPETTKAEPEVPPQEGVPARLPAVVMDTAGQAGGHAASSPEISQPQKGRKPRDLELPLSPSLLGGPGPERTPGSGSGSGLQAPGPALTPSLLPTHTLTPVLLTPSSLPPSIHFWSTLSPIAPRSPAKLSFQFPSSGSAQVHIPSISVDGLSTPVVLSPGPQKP
In short: as §1

GABPA = biological target: T3, GABPA (Homo sapiens, UniProt Q06546 1-454); conditions: protein: recombinant; tags: N-terminal GST; dsDNA, one strand shown
T3 sequence: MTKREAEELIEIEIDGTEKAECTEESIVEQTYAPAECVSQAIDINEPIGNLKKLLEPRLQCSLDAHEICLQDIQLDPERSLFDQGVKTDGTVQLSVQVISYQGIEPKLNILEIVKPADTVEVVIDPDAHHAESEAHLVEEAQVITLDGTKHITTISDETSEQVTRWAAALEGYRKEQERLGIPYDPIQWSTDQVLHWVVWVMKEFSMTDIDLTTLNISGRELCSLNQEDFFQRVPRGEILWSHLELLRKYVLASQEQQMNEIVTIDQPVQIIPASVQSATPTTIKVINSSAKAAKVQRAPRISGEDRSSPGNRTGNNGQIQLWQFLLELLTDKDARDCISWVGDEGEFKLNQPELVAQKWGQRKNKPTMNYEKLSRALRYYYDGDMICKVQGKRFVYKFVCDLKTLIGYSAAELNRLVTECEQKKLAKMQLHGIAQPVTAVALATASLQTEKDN
In short: as §1

ERG = biological target: T4, ERG (Homo sapiens, UniProt P11308 1-479); conditions: protein: recombinant; tags: N-terminal GST; dsDNA, one strand shown
T4 sequence: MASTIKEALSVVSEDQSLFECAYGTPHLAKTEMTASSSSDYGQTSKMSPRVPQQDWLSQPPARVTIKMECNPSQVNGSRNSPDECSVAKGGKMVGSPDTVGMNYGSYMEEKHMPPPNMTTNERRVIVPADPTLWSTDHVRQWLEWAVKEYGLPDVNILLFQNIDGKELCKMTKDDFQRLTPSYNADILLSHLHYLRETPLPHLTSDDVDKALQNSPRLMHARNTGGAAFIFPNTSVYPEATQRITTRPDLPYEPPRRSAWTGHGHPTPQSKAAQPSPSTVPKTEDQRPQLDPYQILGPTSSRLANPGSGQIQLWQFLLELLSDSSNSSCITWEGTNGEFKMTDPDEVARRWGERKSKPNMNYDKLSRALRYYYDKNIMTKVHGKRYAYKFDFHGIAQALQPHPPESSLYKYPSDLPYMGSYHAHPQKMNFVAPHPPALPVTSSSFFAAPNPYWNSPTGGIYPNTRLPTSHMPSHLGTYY
In short: as §1

ELF1 = ELF1 (Homo sapiens, UniProt P32519 1-619); conditions: protein: recombinant; tags: N-terminal GST; dsDNA, one strand shown
In short: as §1

EHF = biological target: T5, EHF (Homo sapiens, UniProt Q9NZC4 1-300); conditions: protein: recombinant; tags: N-terminal GST; dsDNA, one strand shown
T5 sequence: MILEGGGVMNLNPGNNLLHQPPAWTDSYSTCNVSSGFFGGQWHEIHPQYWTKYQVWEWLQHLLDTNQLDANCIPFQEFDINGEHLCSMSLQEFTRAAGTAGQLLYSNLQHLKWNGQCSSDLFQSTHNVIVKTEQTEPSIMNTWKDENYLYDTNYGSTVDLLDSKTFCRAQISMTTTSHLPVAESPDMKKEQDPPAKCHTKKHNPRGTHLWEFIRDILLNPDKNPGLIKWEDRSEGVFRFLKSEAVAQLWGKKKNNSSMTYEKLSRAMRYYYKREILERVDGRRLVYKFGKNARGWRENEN
In short: as §1

SPI1 = SPI1 (Homo sapiens, UniProt P17947 1-270); conditions: protein: recombinant; tags: N-terminal GST; dsDNA, one strand shown
In short: as §1

SPIB = SPIB (Homo sapiens, UniProt Q01892 1-262); conditions: protein: recombinant; tags: N-terminal GST; dsDNA, one strand shown
In short: as §1

ELK3 = biological target: T6, ELK3 (Homo sapiens, UniProt P41970 1-407); conditions: protein: recombinant; tags: N-terminal GST; dsDNA, one strand shown
T6 sequence: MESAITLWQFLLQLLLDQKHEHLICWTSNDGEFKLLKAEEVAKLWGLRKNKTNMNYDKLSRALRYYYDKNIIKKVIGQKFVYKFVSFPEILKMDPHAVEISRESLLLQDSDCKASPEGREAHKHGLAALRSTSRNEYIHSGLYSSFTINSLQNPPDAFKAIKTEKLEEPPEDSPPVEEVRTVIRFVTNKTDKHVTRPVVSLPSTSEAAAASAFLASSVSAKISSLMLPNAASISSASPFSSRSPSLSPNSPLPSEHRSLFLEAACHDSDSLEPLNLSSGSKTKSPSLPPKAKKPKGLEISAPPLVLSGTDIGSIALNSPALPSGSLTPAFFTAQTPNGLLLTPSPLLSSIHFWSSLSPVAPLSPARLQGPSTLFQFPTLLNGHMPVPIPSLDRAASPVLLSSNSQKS
In short: as §1

FEV = biological target: T7, FEV (Homo sapiens, UniProt Q99581 1-238); conditions: protein: recombinant; tags: N-terminal GST; dsDNA, one strand shown
T7 sequence: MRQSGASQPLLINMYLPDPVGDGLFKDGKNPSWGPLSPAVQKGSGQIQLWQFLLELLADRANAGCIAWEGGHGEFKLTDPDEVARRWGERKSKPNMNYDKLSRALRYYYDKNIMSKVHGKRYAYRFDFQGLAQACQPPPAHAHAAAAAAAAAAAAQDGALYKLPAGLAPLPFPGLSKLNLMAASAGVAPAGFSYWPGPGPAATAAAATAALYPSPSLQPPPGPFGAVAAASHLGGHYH
In short: as §1

ETV5 = ETV5 (Homo sapiens, UniProt P41161 1-510); conditions: protein: recombinant; tags: N-terminal GST; dsDNA, one strand shown
In short: as §1

HSF1 = HSF1 (Homo sapiens, UniProt Q00613 1-529); conditions: protein: recombinant; tags: N-terminal GST; chain copies: 3; dsDNA, one strand shown
In short: as §1

SPIC = biological target: T8, SPIC (Homo sapiens, UniProt Q8N5J4 1-248); conditions: protein: recombinant; tags: N-terminal GST; dsDNA, one strand shown
T8 sequence: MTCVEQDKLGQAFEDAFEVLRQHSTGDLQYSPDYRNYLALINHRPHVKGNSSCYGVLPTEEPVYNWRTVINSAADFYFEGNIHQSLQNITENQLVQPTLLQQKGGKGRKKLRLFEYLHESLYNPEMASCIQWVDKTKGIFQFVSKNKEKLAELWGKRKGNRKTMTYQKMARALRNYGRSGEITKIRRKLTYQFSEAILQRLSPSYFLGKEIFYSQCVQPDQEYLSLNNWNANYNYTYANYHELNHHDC
In short: as §1

ELF4 = ELF4 (Homo sapiens, UniProt Q99607 1-663); conditions: protein: recombinant; tags: N-terminal GST; dsDNA, one strand shown
In short: as §1

ELK4 = biological target: T9, ELK4 (Homo sapiens, UniProt P28324-2 1-405); conditions: protein: recombinant; tags: N-terminal GST; dsDNA, one strand shown
T9 sequence: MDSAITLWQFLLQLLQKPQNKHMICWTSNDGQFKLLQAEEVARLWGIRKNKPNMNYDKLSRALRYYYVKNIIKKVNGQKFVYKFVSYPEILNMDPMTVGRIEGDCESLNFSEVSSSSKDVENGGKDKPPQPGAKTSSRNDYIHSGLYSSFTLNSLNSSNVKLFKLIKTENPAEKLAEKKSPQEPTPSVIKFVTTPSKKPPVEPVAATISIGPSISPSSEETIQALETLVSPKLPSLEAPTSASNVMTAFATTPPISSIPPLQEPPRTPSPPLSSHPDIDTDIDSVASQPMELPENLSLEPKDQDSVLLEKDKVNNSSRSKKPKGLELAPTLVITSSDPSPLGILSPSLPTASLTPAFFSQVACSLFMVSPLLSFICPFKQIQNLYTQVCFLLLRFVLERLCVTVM
In short: as §1

ETV2 = biological target: T10, ETV2 (Homo sapiens, UniProt O00321 1-342); conditions: protein: recombinant; tags: N-terminal GST; dsDNA, one strand shown
T10 sequence: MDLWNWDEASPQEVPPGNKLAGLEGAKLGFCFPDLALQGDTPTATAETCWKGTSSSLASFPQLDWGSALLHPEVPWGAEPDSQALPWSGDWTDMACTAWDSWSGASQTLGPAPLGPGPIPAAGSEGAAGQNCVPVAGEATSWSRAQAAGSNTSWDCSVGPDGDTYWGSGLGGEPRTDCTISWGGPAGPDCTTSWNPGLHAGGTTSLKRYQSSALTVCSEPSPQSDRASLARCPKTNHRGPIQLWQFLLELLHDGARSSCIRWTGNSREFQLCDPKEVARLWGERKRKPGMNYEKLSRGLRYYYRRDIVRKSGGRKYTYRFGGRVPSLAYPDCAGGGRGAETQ
In short: as §1

ELF3 = biological target: T11, ELF3 (Homo sapiens, UniProt P78545 1-371); conditions: protein: recombinant; tags: N-terminal GST; dsDNA, one strand shown
T11 sequence: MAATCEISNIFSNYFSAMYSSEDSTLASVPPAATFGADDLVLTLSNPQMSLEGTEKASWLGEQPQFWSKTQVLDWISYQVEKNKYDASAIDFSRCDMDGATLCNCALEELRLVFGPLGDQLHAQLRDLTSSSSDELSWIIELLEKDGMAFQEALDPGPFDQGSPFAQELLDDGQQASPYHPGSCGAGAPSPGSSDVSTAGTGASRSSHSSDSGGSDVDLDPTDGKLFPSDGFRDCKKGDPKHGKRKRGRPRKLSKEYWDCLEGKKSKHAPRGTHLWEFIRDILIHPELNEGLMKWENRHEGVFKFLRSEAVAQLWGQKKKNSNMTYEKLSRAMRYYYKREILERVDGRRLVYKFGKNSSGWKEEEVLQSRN
In short: as §1

ETV1 = ETV1 (Homo sapiens, UniProt P50549 1-477); conditions: protein: recombinant; tags: N-terminal GST; dsDNA, one strand shown
In short: as §1

Sequence of ELF1 (P32519 whole entry): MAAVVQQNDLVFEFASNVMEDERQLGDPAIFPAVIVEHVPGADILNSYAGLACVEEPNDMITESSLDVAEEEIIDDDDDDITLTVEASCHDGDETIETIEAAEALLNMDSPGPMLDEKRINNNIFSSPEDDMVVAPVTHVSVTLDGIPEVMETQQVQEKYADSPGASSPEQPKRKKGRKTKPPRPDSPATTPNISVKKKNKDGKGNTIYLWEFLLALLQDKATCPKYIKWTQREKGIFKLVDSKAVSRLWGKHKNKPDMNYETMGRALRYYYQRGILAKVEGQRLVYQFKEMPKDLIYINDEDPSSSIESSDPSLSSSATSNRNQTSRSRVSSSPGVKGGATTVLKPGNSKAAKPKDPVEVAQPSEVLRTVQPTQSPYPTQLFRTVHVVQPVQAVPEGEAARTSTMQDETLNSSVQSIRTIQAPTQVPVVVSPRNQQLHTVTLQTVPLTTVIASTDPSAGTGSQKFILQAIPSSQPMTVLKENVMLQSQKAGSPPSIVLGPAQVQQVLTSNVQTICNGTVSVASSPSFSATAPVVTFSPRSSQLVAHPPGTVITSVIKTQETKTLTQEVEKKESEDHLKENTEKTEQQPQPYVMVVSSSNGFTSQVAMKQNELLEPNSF
Sequence of SPIB (Q01892 whole entry): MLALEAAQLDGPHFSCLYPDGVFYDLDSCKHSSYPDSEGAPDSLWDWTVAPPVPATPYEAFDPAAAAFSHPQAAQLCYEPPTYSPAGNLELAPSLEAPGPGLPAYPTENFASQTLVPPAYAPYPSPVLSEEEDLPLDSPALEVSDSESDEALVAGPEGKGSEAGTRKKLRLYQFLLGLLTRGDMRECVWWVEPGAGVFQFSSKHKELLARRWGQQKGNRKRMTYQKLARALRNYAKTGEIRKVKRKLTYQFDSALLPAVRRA
Sequence of HSF1 (Q00613 whole entry): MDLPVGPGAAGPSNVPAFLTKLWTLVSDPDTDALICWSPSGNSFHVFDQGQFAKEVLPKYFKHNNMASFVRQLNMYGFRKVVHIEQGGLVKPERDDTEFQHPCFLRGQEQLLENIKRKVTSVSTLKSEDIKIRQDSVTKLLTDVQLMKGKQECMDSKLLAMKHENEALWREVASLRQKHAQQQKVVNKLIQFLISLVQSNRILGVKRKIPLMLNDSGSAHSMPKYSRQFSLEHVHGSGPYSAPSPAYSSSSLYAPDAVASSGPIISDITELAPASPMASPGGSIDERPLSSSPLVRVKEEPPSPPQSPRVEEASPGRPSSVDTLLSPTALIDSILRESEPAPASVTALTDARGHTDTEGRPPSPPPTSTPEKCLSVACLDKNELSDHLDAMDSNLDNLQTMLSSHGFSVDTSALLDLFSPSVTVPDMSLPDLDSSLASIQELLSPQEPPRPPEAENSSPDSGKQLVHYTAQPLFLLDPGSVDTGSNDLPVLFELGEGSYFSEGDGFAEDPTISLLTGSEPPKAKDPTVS
Sequence of ETV5 (P41161 whole entry): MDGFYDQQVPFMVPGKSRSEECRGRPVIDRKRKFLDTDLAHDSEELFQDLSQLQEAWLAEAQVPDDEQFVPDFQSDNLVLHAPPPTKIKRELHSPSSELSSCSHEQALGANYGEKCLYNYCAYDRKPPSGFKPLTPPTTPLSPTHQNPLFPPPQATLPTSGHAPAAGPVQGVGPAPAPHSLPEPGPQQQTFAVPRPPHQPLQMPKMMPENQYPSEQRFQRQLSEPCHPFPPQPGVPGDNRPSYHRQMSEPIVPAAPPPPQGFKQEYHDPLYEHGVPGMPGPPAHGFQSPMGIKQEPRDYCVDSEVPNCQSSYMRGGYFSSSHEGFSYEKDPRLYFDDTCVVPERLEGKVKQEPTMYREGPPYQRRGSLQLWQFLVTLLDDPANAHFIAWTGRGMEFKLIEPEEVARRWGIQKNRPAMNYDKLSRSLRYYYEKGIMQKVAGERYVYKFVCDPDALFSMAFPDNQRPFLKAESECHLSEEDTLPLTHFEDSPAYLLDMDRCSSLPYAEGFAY
Sequence of ETV1 (P50549 whole entry): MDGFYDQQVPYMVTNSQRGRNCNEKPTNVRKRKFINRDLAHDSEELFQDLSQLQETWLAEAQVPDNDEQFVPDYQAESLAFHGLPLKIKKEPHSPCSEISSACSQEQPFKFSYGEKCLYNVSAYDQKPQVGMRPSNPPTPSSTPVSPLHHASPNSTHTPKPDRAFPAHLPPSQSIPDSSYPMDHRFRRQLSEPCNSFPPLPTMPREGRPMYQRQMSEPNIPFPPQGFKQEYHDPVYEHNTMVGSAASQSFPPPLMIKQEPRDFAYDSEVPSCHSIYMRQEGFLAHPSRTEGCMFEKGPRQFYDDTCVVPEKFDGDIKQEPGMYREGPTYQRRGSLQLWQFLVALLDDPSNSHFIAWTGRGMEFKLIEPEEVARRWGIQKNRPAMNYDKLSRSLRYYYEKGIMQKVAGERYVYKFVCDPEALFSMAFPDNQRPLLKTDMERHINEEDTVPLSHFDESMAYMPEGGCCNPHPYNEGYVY
Sequence of ELF4 (Q99607 whole entry): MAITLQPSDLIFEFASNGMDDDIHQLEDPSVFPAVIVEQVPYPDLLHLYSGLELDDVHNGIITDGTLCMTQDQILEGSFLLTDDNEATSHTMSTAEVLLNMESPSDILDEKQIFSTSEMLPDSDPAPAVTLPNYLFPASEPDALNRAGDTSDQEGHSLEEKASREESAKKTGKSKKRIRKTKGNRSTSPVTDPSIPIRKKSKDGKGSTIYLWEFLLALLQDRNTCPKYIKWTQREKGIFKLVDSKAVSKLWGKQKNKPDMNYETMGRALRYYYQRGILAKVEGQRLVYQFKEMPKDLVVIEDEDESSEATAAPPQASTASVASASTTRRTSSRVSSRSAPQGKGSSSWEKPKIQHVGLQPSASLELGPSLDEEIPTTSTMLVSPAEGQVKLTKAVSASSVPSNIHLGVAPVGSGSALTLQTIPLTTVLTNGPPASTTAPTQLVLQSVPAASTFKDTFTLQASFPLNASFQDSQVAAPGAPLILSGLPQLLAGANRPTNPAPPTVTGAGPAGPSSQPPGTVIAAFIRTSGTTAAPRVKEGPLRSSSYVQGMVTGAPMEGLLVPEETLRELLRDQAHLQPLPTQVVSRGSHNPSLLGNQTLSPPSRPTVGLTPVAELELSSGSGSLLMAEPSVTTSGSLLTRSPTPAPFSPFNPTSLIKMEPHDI

Which results are given for CCACAA?
binding signal (FLI1): 1.2 fold enrichment (6-mer frequency, TF over GST control); binding signal (ELK1): 1.14 fold enrichment (6-mer frequency, TF over GST control); binding signal (GABPA): 1.25 fold enrichment (6-mer frequency, TF over GST control); binding signal (ERG): 1.09 fold enrichment (6-mer frequency, TF over GST control); binding signal (ELF1): 1.21 fold enrichment (6-mer frequency, TF over GST control); binding signal (EHF): 1.08 fold enrichment (6-mer frequency, TF over GST control); binding signal (SPI1): 1.22 fold enrichment (6-mer frequency, TF over GST control); binding signal (SPIB): 1.07 fold enrichment (6-mer frequency, TF over GST control); binding signal (ELK3): 1.34 fold enrichment (6-mer frequency, TF over GST control); binding signal (FEV): 1.15 fold enrichment (6-mer frequency, TF over GST control); binding signal (ETV5): 1.19 fold enrichment (6-mer frequency, TF over GST control); binding signal (HSF1): 1.1 fold enrichment (6-mer frequency, TF over GST control); binding signal (SPIC): 1.09 fold enrichment (6-mer frequency, TF over GST control); binding signal (ELF4): 1.17 fold enrichment (6-mer frequency, TF over GST control); binding signal (ELK4): 1.07 fold enrichment (6-mer frequency, TF over GST control); binding signal (ETV2): 1.14 fold enrichment (6-mer frequency, TF over GST control); binding signal (ELF3): 1.39 fold enrichment (6-mer frequency, TF over GST control); binding signal (ETV1): 1.19 fold enrichment (6-mer frequency, TF over GST control)
